Experimental data as given in PubChem BioAssay (Tox21).
Results filed as inconclusive are left out. Calls of active or inactive are those of the source. Unless noted, the call rests on the fitted dose curve; in most records, active means well fitted curve in the direction sought with a large enough effect in the repeat runs; inconclusive means weak or mixed curves; inactive means no such curve, though single readings can be large; an effect the other way counts as inactive or inconclusive.

How the values were obtained:
[1] = qHTS assay to identify small molecule agonists of the estrogen related receptor signaling pathway with the pleiotropic PPARgamma coactivator (PGC) from Tox21 10K library (AID 1224842); details: PGC/ERR reporter cell line, luciferase ONE-Glo, 18 h; series mostly up to 92.4 µM; further: nearly all actives have a fitted effect of over 15% in size
Outline: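 Luminescence from One-Glo (30 min, room temperature) measured after PGC/ERR cells had 18 h at 37 C with pinned compound (23 nL in DMSO). Cells had been seeded at 2,000 per well and pre-incubated 6 h.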

[2] = qHTS assay to identify small molecule agonists of the hypoxia (HIF-1) signaling pathway - cell viability counter screen (AID 1224844; calls by dose curve; further: nearly all actives have a fitted effect of over 50% in size); details: HRE-bla ME-180 viability, CellTiter-Glo luminescence, 17 h; series mostly up to 76.8 µM
Outline: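 HRE-bla ME-180 cells, 2,000/well in 0.5% dialyzed FBS medium, treated 17 h at 37C with compounds. Viability read in the same wells as the bla reporter, by CellTiter-Glo luminescence after 30 min at room temperature.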

[3] = qHTS assay to identify small molecule agonists of H2AX (AID 1224845; active means well fitted activation curve with a large enough effect in the signal ratio in the repeat runs, not every such curve was filed as active; the % refers to the signal ratio); details: CHO-K1 phospho-H2AX Ser139 HTRF, 3 h; series mostly up to 154 µM
Outline: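 Phospho-H2AX Ser139 measured by HTRF (ex 320 nm; em 665 and 620 nm) after 24 hr antibody incubation. Compounds, 15 concentrations, 0.76% DMSO, were applied to CHO-K1 cells for 3hr at 37C before lysis.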

[4] = qHTS assay to identify small molecule agonists of the hypoxia (HIF-1) signaling pathway (AID 1224846; active means well fitted activation curve with a large enough effect in the signal ratio in the repeat runs, not every such curve was filed as active; the % refers to the signal ratio); details: HRE-bla ME-180 cells, beta-lactamase ratio, 17 h; series mostly up to 76.8 µM
Outline: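 HRE-bla ME-180 beta-lactamase reporter cells in medium with 0.5% dialyzed FBS, pre-incubated 5 h then exposed to compounds 17 h at 37C, 5% CO2; reporter induction read with CCF4-AM FRET substrate.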

[5] = qHTS assay to identify small molecule antagonists of the estrogen related receptor (ERR) signaling pathway from Tox21 library (AID 1224848); details: ERR reporter cell line, luciferase antagonist mode, 18 h; series mostly up to 92.4 µM; further: nearly all actives have a fitted effect of over 50% in size
Outline: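 Reading was by luminescence 30 min after ONE-Glo addition. Before that, ERR cells at 2,000 per well had rested 6 h at 37 C/5% CO2 and then received pin-tooled compounds in DMSO for 18 h at 37 C.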

[6] = qHTS assay to identify small molecule agonists of the estrogen related receptor (ERR) signaling pathway from Tox21 library (AID 1224849; calls by dose curve; further: nearly all actives have a fitted effect of over 15% in size); details: ERR reporter cell line, ONE-Glo luciferase, 18 h; series mostly up to 92.4 µM
Outline: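 ERR reporter cells (NTP line) pre-incubated 6 hours at 37 C, then exposed to compounds for 18 hours at 37 C. ONE-Glo luciferase luminescence was read after 30 minutes at room temperature.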

[7] = qHTS RealTime-Glo MT Cell Viability Assay in HepG2 cells - 24 hour (AID 1224867); details: RealTime-Glo luminescence; series mostly up to 76.8 µM; further: nearly all actives have a fitted effect of over 50% in size
Outline: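 Viability was tracked continuously by NanoLuc luminescence from prosubstrate reduced by living HepG2 cells, at successive time points over 40 h of compound exposure. Cells with reagent were preincubated 5 h at 37 °C before compound addition.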

[8] = qHTS RealTime-Glo MT Cell Viability Assay in HEK293 cells - 32 hour (AID 1224868); details: RealTime-Glo luminescence; series mostly up to 76.8 µM; further: top concentration of the series differs between compounds; nearly all actives have a fitted effect of over 50% in size
Outline: (§1)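 Viability tracked continuously by luminescence as live cells reduce a prosubstrate for NanoLuc; HEK293 cells preincubated 5 h, compound-treated at 37 C, and read at 0, 8, 16, 24, 32 and 40 h.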

[9] = A CellTox Green Cytotoxicity Assay to monitor cytotoxicity in HEK293 cells - 0 hour (AID 1224869); details: CellTox Green fluorescence; series mostly up to 76.8 µM; further: nearly all actives have a fitted effect of over 50% in size
Outline: (§2)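 HEK293 cells, 600/well, were preincubated 5 hours and then exposed to compounds at 37 C for up to 40 hours. A cell-impermeant cyanine dye staining dead-cell DNA was read by fluorescence at 0, 8, 16, 24, 32 and 40 h time points.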

[10] = qHTS RealTime-Glo MT Cell Viability Assay in HepG2 cells - 40 hour (AID 1224870); details: RealTime-Glo luminescence; series mostly up to 76.8 µM; further: nearly all actives have a fitted effect of over 50% in size
Outline: (§3)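 Real-time viability: cells seeded at 600 per well together with NanoLuc and cell-permeant prosubstrate, compounds added after 5 h incubation. Luminescence tracked at 0, 8, 16, 24, 32 and 40 h of exposure.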

[11] = qHTS RealTime-Glo MT Cell Viability Assay in HEK293 cells - 16 hour (AID 1224872); details: RealTime-Glo luminescence; series mostly up to 76.8 µM
Outline: as §1

[12] = qHTS RealTime-Glo MT Cell Viability Assay in HepG2 cells - 8 hour (AID 1224873); details: RealTime-Glo luminescence; series mostly up to 76.8 µM; further: nearly all actives have a fitted effect of over 55% in size
Outline: as §3

[13] = qHTS RealTime-Glo MT Cell Viability Assay in HEK293 cells - 40 hour (AID 1224874); details: RealTime-Glo luminescence; max response: hits give low values; further: nearly all actives have a fitted effect of over 50% in size
Outline: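 600 cells/well were plated with the nonlytic NanoLuc/prosubstrate reagent, pre-incubated 5 h, then given 23 nL of compound in DMSO. Incubation at 37 C for 40 h, with luminescence from viable-cell-reduced substrate read repeatedly from 0 h.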

[14] = A CellTox Green Cytotoxicity Assay to monitor cytotoxicity in HEK293 cells - 24 hour (AID 1224875); details: CellTox Green fluorescence; series mostly up to 76.8 µM; further: nearly all actives have a fitted effect of over 45% in size
Outline: as §2

[15] = qHTS assay to identify small molecule antagonists of the estrogen related receptor signaling pathway with the pleiotropic PPARgamma coactivator (PGC) from Tox21 10K library (AID 1224841; call rule not given here); details: PGC/ERR reporter cell line, ONE-Glo luciferase, 18 h; series mostly up to 92.4 µM
Outline: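 PGC/ERR cell line, 2,000 cells/well, pre-incubated 6 hours at 37 C, then exposed to compounds for 18 hours at 37 C; luciferase read with One-Glo luminescence after 30 min at room temperature.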

[16] = qHTS assay to identify small molecule agonists of H2AX - cell viability counter screen (AID 1224847; calls by dose curve; further: top concentration of the series differs between compounds; nearly all actives have a fitted effect of over 30% in size); details: CHO-K1 viability, CellTiter-Glo luminescence, 3 h; series mostly up to 154 µM
Outline: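 Wild-type CHO-K1 cells (10% FBS medium) were plated overnight at 37C, exposed to compounds at 15 concentrations for 3 hr at 37C (0.76% DMSO final), and viability was read as CellTiter-Glo luminescence after 30 min at room temperature.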

[17] = A CellTox Green Cytotoxicity Assay to monitor cytotoxicity in HEK293 cells - 40 hour (AID 1224871); details: CellTox Green fluorescence; series mostly up to 76.8 µM; further: nearly all actives have a fitted effect of over 45% in size
Outline: as §2

[18] = target: Thyrotropin receptor (Homo sapiens) (UniProt P16473); experiment: qHTS assay to identify small molecule agonists of the thyroid stimulating hormone receptor (TSHR) signaling pathway (AID 1224843; calls by dose curve; further: nearly all actives have a fitted effect of over 45% in size); details: TSHR-HEK293 cells, cAMP HTRF, agonist mode, 30 min; series mostly up to 92.4 µM
Chain of Thyrotropin receptor (Homo sapiens) (P16473 whole entry, looked up): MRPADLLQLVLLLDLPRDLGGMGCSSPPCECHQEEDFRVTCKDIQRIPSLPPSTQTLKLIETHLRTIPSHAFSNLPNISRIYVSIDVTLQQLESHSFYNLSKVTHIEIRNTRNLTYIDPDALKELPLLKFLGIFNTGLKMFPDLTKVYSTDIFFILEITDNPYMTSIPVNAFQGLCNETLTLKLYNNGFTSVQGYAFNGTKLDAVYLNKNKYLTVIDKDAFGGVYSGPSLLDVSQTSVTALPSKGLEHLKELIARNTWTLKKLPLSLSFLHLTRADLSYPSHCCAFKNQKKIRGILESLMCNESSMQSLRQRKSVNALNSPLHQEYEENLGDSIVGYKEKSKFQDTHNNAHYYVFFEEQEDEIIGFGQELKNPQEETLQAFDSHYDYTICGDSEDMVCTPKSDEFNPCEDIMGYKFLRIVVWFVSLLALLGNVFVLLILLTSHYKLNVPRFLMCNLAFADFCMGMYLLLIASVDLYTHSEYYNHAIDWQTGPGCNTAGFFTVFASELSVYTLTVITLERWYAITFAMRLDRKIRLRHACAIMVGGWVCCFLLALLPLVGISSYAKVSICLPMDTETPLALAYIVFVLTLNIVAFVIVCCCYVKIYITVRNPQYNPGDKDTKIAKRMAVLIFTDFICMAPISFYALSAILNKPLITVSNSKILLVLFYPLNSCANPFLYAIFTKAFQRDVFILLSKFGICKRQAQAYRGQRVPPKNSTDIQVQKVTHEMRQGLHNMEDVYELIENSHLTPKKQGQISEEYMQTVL
Outline: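 HEK293 cells stably bearing the thyrotropin receptor were plated at 800 cells/well and challenged with compound (30 min, RT). Accumulated cAMP was quantified via cAMP-d2 competing for cryptate-tagged antibody.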

[19] = qHTS assay to identify small molecule antagonists of the estrogen related receptor signaling pathway with the pleiotropic PPARgamma coactivator (PGC) from Tox21 10K library - cell viability counter screen (AID 1224840; active means well fitted cell-killing curve with a large enough effect in the repeat runs, not every such curve was filed as active; further: nearly all actives have a fitted effect of over 40% in size); details: PGC/ERR reporter cells viability, CellTiter-Fluor, 17.5 h; series mostly up to 92.4 µM
Outline: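 PGC/ERR cells (2,000/well) plated 6 h, then compound-treated for 17.5 h at 37 C. Viability measured by CellTiter-Fluor fluorescence after 30 min at 37 C, multiplexed with the pathway assay.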
On the % scale 0 is the no-effect control and ±100 the full control effect.

CC(C)COC(=O)/C=C/c1ccccc1
inactive: outcome [1] | outcome [2] | outcome [3] | outcome [4] | Potency [5] | outcome [6] | outcome [7] | Potency [8] | Potency [9] | outcome [10] | Potency [11] | outcome [12] | max response [13] -4.89% | Potency [14]

CC(C)(C)NCCO
inactive: Potency [15] | outcome [1] | outcome [3] | outcome [4] | Potency [16] | Potency [5] | outcome [6] | Potency [8] | Potency [9] | outcome [10] | Potency [17] | Potency [11] | max response [13] 6.71% | Potency [14]

COCCOCCOCCOC
inactive: outcome [2] | outcome [3] | outcome [4] | Potency [16] | outcome [7] | outcome [10] | Potency [17] | outcome [12] | max response [13] 2.64% | Potency [14]

CCCCCCCC[Si](OCC)(OCC)OCC
inactive: outcome [2] | outcome [3] | outcome [4] | Potency [8] | Potency [9] | outcome [10] | Potency [17] | Potency [11] | outcome [12] | max response [13] 0.929% | Potency [14]

CCOC(=O)C(=O)c1csc(NC=O)n1
inactive: outcome [18] | outcome [2] | outcome [3] | outcome [4] | Potency [16] | outcome [7] | Potency [8] | Potency [9] | outcome [10] | Potency [17] | Potency [11] | outcome [12] | max response [13] 0.45% | Potency [14]

CC(C)COC(=O)CCCCC(=O)OCC(C)C
inactive: outcome [19] | outcome [2] | outcome [3] | outcome [4] | outcome [7] | Potency [8] | outcome [10] | Potency [17] | Potency [11] | outcome [12] | max response [13] -8.63% | Potency [14]
